Assay results taken from PubChem BioAssay.
For some of these results: Measured potencies and affinities stand elsewhere. Activity calls are given as the source filed them.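 The calls were made as follows, unless noted: active = primary screen active and over 50% activation in each of two duplicate runs; inactive = the rest.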

Experiments:
[1] = system: TRPC4 beta (transient receptor potential cation channel C4), mouse; assay: TRPC4 cation channel opening, retest – cell-based, Fluo4 calcium, HEK293 TRPC4beta/mu-opioid, duplicates, 10 µM, confirmation (AID 2426;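 active = fluorescence ratio normalized to control raised more than 50% in primary screen plus both repeat runs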); conditions: Fluo4 calcium fluorescence, at 10 µM; stronger effect = higher value
[2] = system: transient receptor potential cation channel C4 beta (TRPC4), mouse; assay: TRPC4 cation channel opening, second retest – cell-based, second round, Fluo4, HEK293 TRPC4beta/mu-opioid, 1 µM, confirmation (AID 2461); conditions: Fluo4 calcium fluorescence, at 1 µM; stronger effect = higher value
[3] = system: TRPC4 (transient receptor potential cation channel C4 beta), mouse; assay: potentiation of DAMGO EC20 TRPC4 response – cell-based, second round, Fluo-4, HEK293 TRPC4beta/mu-opioid, 1 µM, confirmation (AID 2554;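 active = primary screen hit whose fluorescence ratio, in both repeats, exceeds the weak agonist control mean by 3 SD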); conditions: DAMGO EC20, Fluo-4 calcium flux, at 1 µM; stronger effect = higher value
[4] = system: TRPC4 beta (transient receptor potential cation channel C4), mouse; assay: potentiation of DAMGO EC20 TRPC4 response – cell-based, Fluo-4, HEK293 TRPC4beta/mu-opioid, confirmation (AID 2555;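 active = primary screen hit whose calcium fluorescence ratio, in both repeats, exceeds the weak agonist control mean by 3 SD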); conditions: DAMGO EC20, Fluo-4 calcium flux, at 10 µM; stronger effect = higher value
[5] = target: Short transient receptor potential channel 4 (Mus musculus) (UniProt Q9QUQ5); assay: blockers of DAMGO-evoked TRPC4 calcium flux – cell-based, Fluo4, HEK293 TRPC4beta/mu-opioid, confirmation (AID 2636;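 active = calcium signal cut by more than 3 SD below the full-agonist control yet still positive, in both repeats and the earlier primary screen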); conditions: at 10 µM; stronger effect = higher value
Chain of Short transient receptor potential channel 4 (Mus musculus) (Q9QUQ5 whole entry, looked up): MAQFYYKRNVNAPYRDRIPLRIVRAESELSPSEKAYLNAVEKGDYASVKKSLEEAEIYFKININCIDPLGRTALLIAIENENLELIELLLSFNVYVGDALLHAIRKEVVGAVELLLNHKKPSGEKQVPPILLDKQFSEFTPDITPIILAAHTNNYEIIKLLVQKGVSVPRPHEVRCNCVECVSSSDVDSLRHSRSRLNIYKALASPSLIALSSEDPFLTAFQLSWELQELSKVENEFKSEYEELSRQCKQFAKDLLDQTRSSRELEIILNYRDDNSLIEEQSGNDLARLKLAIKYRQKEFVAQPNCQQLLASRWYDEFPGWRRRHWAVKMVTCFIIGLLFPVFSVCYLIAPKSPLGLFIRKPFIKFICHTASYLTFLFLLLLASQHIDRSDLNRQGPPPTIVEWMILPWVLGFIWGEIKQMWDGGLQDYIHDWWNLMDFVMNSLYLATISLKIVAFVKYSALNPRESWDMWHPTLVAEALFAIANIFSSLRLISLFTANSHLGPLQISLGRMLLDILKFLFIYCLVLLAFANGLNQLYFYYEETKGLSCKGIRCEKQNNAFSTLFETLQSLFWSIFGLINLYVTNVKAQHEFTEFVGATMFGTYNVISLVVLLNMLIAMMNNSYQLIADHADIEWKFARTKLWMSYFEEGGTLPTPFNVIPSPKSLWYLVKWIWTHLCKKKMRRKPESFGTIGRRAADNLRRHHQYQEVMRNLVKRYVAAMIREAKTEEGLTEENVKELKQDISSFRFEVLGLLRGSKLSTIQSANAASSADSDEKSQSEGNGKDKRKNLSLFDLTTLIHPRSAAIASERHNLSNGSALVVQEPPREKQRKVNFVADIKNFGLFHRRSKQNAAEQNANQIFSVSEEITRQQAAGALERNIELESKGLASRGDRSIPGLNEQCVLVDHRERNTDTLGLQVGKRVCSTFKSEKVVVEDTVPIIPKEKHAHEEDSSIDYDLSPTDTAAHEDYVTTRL

[6] = target: Short transient receptor potential channel 4 (Mus musculus) (UniProt Q9QUQ5); assay: blockers of DAMGO-evoked TRPC4 calcium flux – cell-based, second round, Fluo4, HEK293 TRPC4beta/mu-opioid, 1 µM, confirmation (AID 2637;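 active = calcium signal ratio cut to more than 3 SD under the fully stimulated control mean yet still positive, in both repeats and the primary screen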); conditions: at 1 µM; stronger effect = higher value
[7] = target: Short transient receptor potential channel 4 (Mus musculus) (UniProt Q9QUQ5); assay: calcium entry via TRPC4 opening agents – cell-based, HEK293 TRPC4/mu-opioid, Fluo-4 calcium, dose response (AID 434937;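 active = primary screen activator hit with a dose response curve and TRPC4 channel activation at any tested dose; inactive = no activation, no dose response, or not a primary hit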)
[8] = target: Short transient receptor potential channel 4 (Mus musculus) (UniProt Q9QUQ5); assay: potentiation of DAMGO-evoked TRPC4 calcium signal – cell-based, HEK293 TRPC4/mu-opioid, Fluo-4 calcium, EC20 DAMGO, dose response (AID 434941;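 active = earlier screen potentiator hit that boosts the TRPC4 ion channel at some dose, with a dose response; inactive = no potentiation, no dose response, or not a prior hit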;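 also: calcium entry triggered by an EC20 dose of DAMGO at the co-expressed mu-opioid receptor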)
[9] = target: Short transient receptor potential channel 4 (Mus musculus) (UniProt Q9QUQ5); assay: block of DAMGO-driven TRPC4 calcium entry – cell-based, HEK293 TRPC4/mu-opioid, Fluo-4 calcium, dose response (AID 434942;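 active = primary screen inhibitor hit that blocks the TRPC4 channel at some tested dose, yielding a dose curve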)
[10] = target: Short transient receptor potential channel 6 (Mus musculus) (UniProt Q61143); assay: TRPC6 blockade by TRPC4 inhibitor hits – cell-based, HEK293, membrane potential dye, duplicate, selectivity assay for TRPC4 inhibitor project, confirmation (AID 434948;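 active = active in primary screen and both duplicates, each dropping signal beyond three positive-control SD with fluorescence still positive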); conditions: HEK293 TRPC6, membrane potential dye fluorescence, at 10 µM, stimulated with maximal-effect acetylcholine; stronger effect = higher value
Chain of Short transient receptor potential channel 6 (Mus musculus) (Q61143 whole entry, looked up): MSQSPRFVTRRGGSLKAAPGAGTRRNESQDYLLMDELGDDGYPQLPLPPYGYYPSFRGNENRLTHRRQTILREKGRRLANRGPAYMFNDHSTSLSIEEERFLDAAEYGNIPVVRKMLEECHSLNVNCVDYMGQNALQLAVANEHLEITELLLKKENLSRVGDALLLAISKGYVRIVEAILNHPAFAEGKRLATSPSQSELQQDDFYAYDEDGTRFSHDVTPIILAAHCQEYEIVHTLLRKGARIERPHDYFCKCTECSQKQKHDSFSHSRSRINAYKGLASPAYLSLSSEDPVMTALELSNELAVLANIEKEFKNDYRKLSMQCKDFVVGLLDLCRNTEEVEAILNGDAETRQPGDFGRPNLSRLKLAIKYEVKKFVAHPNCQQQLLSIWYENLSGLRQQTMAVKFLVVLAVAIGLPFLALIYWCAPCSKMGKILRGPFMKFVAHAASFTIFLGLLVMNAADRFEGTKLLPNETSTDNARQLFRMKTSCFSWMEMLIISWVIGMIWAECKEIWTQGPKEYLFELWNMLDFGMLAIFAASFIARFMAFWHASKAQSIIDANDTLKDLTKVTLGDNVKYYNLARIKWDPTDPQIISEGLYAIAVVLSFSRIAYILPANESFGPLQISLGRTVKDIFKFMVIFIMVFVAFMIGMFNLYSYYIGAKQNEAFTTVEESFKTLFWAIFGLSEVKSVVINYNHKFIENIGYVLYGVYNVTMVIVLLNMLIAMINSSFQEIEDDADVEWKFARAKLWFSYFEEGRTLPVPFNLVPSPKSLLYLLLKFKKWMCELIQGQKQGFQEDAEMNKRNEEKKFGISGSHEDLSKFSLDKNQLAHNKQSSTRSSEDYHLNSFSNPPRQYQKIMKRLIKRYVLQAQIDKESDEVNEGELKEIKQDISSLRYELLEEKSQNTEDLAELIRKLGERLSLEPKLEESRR

[11] = target: Short transient receptor potential channel 6 (Mus musculus) (UniProt Q61143); assay: TRPC6 opening by TRPC4 activator hits – cell-based, HEK293, membrane potential dye, duplicate, selectivity assay for TRPC4 activator project, confirmation (AID 434950;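 active = membrane potential signal rise above negative control mean plus 3 SD in both duplicates, also active in the earlier TRPC4 screen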;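 as to activation: 0% = buffer only wells and 100% = acetylcholine maximal-effect wells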); conditions: HEK293 TRPC6, membrane potential fluorescence, at 10 µM; activation: stronger effect = higher value; outcome: activation
[12] = target: Short transient receptor potential channel 6 (Mus musculus) (UniProt Q61143); assay: positive modulators of mouse TRPC6 channel – HEK293 cells, membrane potential dye, duplicate, selectivity assay for TRPC4 potentiator project, confirmation (AID 434952;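 active = compound raising the membrane signal above positive-control mean plus 3 SD in both repeats, and a primary screen hit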); conditions: HEK293 TRPC6, membrane potential dye fluorescence, at 10 µM, maximal acetylcholine added after compound; stronger effect = higher value
[13] = target: Short transient receptor potential channel 4 (Mus musculus) (UniProt Q9QUQ5); assay: calcium flux activators in TRPC4/5HT1a cells, counter-screen for TRPC4 activator project, cell-based, second counter screen, HEK293 TRPC4/5HT1a, Fluo-4 (AID 434977;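 active = calcium signal rise above buffer-control mean plus 5 SD in both duplicates, and also a hit in the primary screen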); conditions: Fluo-4 calcium flux, at 10 µM; stronger effect = higher value
[14] = serotonin-gated TRPC4 signal block – cell-based, second counter screen, HEK293 TRPC4/5HT1a, Fluo-4, counter-screen for TRPC4 inhibitor project, confirmation (AID 434978;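 active = primary screen active whose calcium signal fell more than 3 SD beyond the full-serotonin control mean in both duplicate plates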;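 also: serotonin given first at submaximal then at maximal dose after compound preincubation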); conditions: Fluo-4 calcium flux, at 10 µM, serotonin added to trigger calcium flux; stronger effect = higher value
[15] = system: TRPC4 (mouse), co-expressed with 5HT1a in HEK293; assay: enhancement of serotonin-evoked TRPC4 response – cell-based, second counter screen, HEK293 TRPC4/5HT1a, Fluo-4, counter-screen for TRPC4 potentiator project, confirmation (AID 434979;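 active = signal rise over 3 SD above mean of control wells given weak agonist, in both repeats and first screen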); conditions: Fluo-4 calcium flux, at 10 µM, serotonin added at its EC20 dose; stronger effect = higher value
[16] = nonspecific calcium rise without TRPC4 – cell-based, HEK293 mu-opioid receptor line, counter-screen for TRPC4 activator project, confirmation (AID 449723;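 active = hit in primary screen, with calcium signal over 5 SD above buffer well mean in both duplicates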;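 also: counter screen cells carry the mu-opioid receptor alone and lack TRPC4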); conditions: HEK293 mu-opioid cells, Fluo-4 calcium fluorescence, at 10 µM; stronger effect = higher value
[17] = nonspecific potentiation of DAMGO calcium response – cell-based, HEK293 mu-opioid receptor line, counter-screen for TRPC4 allosteric potentiator project, confirmation (AID 449724;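 active = calcium signal rise more than 3 SD above the low-dose agonist control mean, in both duplicate plates and the primary screen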); conditions: HEK293 mu-opioid receptor cells, Fluo-4 calcium flux, at 10 µM, compound added before EC20 DAMGO stimulus; stronger effect = higher value

CCCC(=O)Nc1c(-c2ccccc2)c(=O)c(C)nn1-c1ccc(Cl)cc1
inactive: outcome [1] | outcome [2] | outcome [3] | outcome [4] | outcome [5] | outcome [6] | outcome [7] | outcome [8] | outcome [9] | outcome [10] | outcome [12] | outcome [13] | outcome [14] | outcome [15] | outcome [16] | outcome [17]
active: activation [11] 33.5%

CCn1c(C)nc2cc(C(=O)N/N=C/c3cccc(O)c3O)ccc21
active: potentiation [3] 79% | potentiation [4] 50% | potentiation [15] 23%
inactive: outcome [1] | outcome [2] | outcome [5] | outcome [6] | outcome [7] | outcome [8] | outcome [9] | outcome [10] | outcome [11] | outcome [12] | outcome [13] | outcome [14] | outcome [16] | outcome [17]

O=[N+]([O-])c1cc(Cc2ccccc2)cc(C=Nc2ccc(N3CCOCC3)cc2)c1O
inactive: outcome [1] | outcome [2] | outcome [3] | outcome [4] | outcome [5] | outcome [6] | outcome [7] | outcome [8] | outcome [9] | outcome [10] | outcome [11] | outcome [12] | outcome [13] | outcome [14] | outcome [15] | outcome [16] | outcome [17]

COc1ccc(CNC(=O)C(C)NCc2ccc(S(N)(=O)=O)cc2)cc1 (stereo unspecified)
inactive: outcome [1] | outcome [2] | outcome [3] | outcome [4] | outcome [5] | outcome [6] | outcome [7] | outcome [8] | outcome [9] | outcome [10] | outcome [11] | outcome [12] | outcome [13] | outcome [14] | outcome [15] | outcome [16] | outcome [17]

CN1CCN(Cc2cccc(Oc3ccc(Cl)cc3)c2)CC1
inactive: outcome [1] | outcome [2] | outcome [4] | outcome [5] | outcome [6] | outcome [7] | outcome [8] | outcome [9] | outcome [10] | outcome [11] | outcome [12] | outcome [13] | outcome [14] | outcome [16] | outcome [17]
active: potentiation [3] 22% | potentiation [15] 15.1%

NNc1ccc(Cc2ccc(Cl)cc2Cl)nn1
active: potentiation [15] 15.2%
inactive: outcome [1] | outcome [2] | outcome [3] | outcome [4] | outcome [5] | outcome [6] | outcome [7] | outcome [8] | outcome [9] | outcome [10] | outcome [11] | outcome [12] | outcome [13] | outcome [14] | outcome [16] | outcome [17]

CN1CCCN(Cc2cccc3ccccc23)CC1
inactive: outcome [1] | outcome [2] | outcome [4] | outcome [5] | outcome [6] | outcome [7] | outcome [8] | outcome [9] | outcome [10] | outcome [11] | outcome [12] | outcome [13] | outcome [14] | outcome [16] | outcome [17]
active: potentiation [3] 34% | potentiation [15] 28.3%

CCOC(=O)c1c(C)n(-c2ccc(C)cc2)c2ccc(OCC(O)CNCC3CCCO3)cc12 (stereo unspecified)
active: potentiation [15] 24.6%
inactive: outcome [1] | outcome [2] | outcome [3] | outcome [4] | outcome [5] | outcome [6] | outcome [7] | outcome [8] | outcome [9] | outcome [10] | outcome [11] | outcome [12] | outcome [13] | outcome [14] | outcome [16] | outcome [17]
